Experiment [1] in a line: qHTS assay to identify small molecule agonists of the progesterone receptor (PR) signaling pathway - cell viability counter screen (AID 1346799; calls by dose curve; note: nearly all actives have a fitted effect of over 45% in size). The essentials: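 Multiplexed viability read: CellTiter-Glo luminescence, 30 min RT, following LiveBLAzer FRET measurement on PR-UAS-bla HEK293T cells exposed to compounds 16 hr.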
A short description of experiment [2]: qHTS assay to identify small molecule antagonists of the TGF-beta/Smad signaling pathway - cell viability counter screen (AID 1346824). Note: nearly all actives have a fitted effect of over 50% in size. The essentials:
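SBE-bla HEK 293T cells, incubated overnight, then compound plus 0.25 ng/mL TGF-beta1 (stock added) for 5 hr at 37 C. Viability was read in the same wells by CellTiter-Glo luminescence after 30 min at room temperature.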
In general terms: In qHTS, concentration-response curves come from the screen itself.

Experiment [3] in a line: qHTS assay to identify small molecule agonists of the TGF-beta/Smad signaling pathway - cell viability counter screen (AID 1346829). Note: top concentration of the series differs between compounds; nearly all actives have a fitted effect of over 45% in size. The procedure, abridged:
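After overnight seating at 37 C and 5% CO2, reporter cells got compounds for 5 hr and FRET substrate for 2 hr; cell viability then came from CellTiter-Glo luminescence.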

Experiment [4] in a line: qHTS assay to identify small molecule agonists of the TGF-beta/Smad signaling pathway (AID 1346859; active = well fitted activation curve with a large enough effect in the signal ratio in the repeat runs, not every such curve was filed as active; the % refers to the signal ratio; note: series mostly up to about 77 µM). The procedure, abridged:
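Screening used HEK 293T SBE-bla cells at 4,000/well. Test agents: 5 hr, 37 C. Detection: FRET substrate, 2 hr RT, then excitation 405 nm with emissions at 460 and 530 nm.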

Experiment [5] can be described thus: Human pregnane X receptor (PXR) small molecule agonists, qHTS cell viability counter screen (AID 1346977). Note: nearly all actives have a fitted effect of over 50% in size. Note: potency is the fitted concentration of half-maximal effect. The essentials: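 In each well, the PXR reporter HepG2 line was checked for viability: CellTiter-Fluor reagent added 23hr post-dosing, fluorescence read after 1hr incubation at 37C.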
Experiment [6] can be described thus: Caspase-3/7 induction in HepG2 cells by small molecules, qHTS assay (AID 1346978). Note: nearly all actives have a fitted effect of over 15% in size. Note: potency is the fitted concentration of half-maximal effect. The essentials: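 Wild-type HepG2 cells, 2,000/well, settled 5 hr at 37 C and 5% CO2, then compound-treated for 17 hr; caspase-3/7 activity read by luminescent Caspase-Glo 3/7 after 30 min at room temperature.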
The nature of experiment [7]: Caspase-3/7 induction in CHO-K1 cells by small molecules, qHTS cell viability counter screen (AID 1346979). Note: nearly all actives have a fitted effect of over 35% in size. Note: potency is the fitted concentration of half-maximal effect. The procedure, abridged: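 Following a 5hr settling period, CHO-K1 cells at 1,500 per well received DMSO-dissolved compounds. Cell viability was quantified 16hr later by CellTiter-Fluor fluorescence, measured after 1hr with reagent at 37C.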
A short description of experiment [8]: Caspase-3/7 induction in CHO-K1 cells by small molecules, qHTS assay (AID 1346980). Note: nearly all actives have a fitted effect of over 15% in size. The procedure, abridged: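 Wild-type CHO-K1 cells exposed to compounds for 17hr at 37 C, 5% CO2. Caspase-3/7 activity then measured by Caspase-Glo 3/7 luminescence after 30min at room temperature.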
A short description of experiment [9]: Caspase-3/7 induction in HepG2 cells by small molecules, qHTS cell viability counter screen (AID 1346981). Note: series mostly up to about 92 µM; nearly all actives have a fitted effect of over 30% in size. The procedure, abridged: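 In this quantitative HTS counter screen, compounds delivered in DMSO were left on unmodified HepG2 cells for 16 hr at 37 C. Viability was then determined fluorometrically with CellTiter-Fluor, in parallel with caspase-3/7 induction in the same wells.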

The target in experiment [10] is Nuclear receptor subfamily 1 group I member 2 (Homo sapiens) (UniProt O75469). The experiment is described as follows: Human pregnane X receptor (PXR) small molecule agonists, qHTS assay (AID 1346982). Note: nearly all actives have a fitted effect of over 35% in size. Note: potency is the fitted concentration of half-maximal effect. The essentials: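 Reporter HepG2 cells expressing PXR-Luc are cultured in charcoal-stripped FBS (5%), treated with compounds for 24 hr at 37 C, and assayed by ONE-Glo luminescence after 30 min at room temperature.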

The target of experiment [11] is Cytochrome P450 2D6 (Homo sapiens) (UniProt P10635). The experiment is described as follows: Cytochrome P450 Family 2 Subfamily D Member 6 (CYP2D6) small molecule antagonists: luciferase reporter qHTS assay (AID 1671196). Note: nearly all actives have a fitted effect of over 50% in size. Note: potency is the fitted concentration of half-maximal effect. The procedure, abridged:
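Test chemicals meet CYP2D6 plus proluciferin substrate (10 min, RT); NADPH regenerating solution then drives turnover for 1 h. Detection reagent halts the reaction; luminescence measured after 20 min.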

Experiment [12] has as its target Cytochrome P450 2C19 (Homo sapiens) (UniProt P33261). In words: Cytochrome P450 Family 2 Subfamily C Member 19 (CYP2C19) small molecule antagonists: luciferase reporter qHTS assay (AID 1671197). Note: nearly all actives have a fitted effect of over 65% in size. Note: potency is the fitted concentration of half-maximal effect. The essentials: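 Inhibition of CYP2C19 was scored from loss of luminescence in a P450-Glo proluciferin substrate assay, NADPH-started and run 1 h at 37C, with ketoconazole as positive control.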

The target of experiment [13] is Cytochrome P450 2C9 (Homo sapiens) (UniProt P11712). The experiment is described as follows: Cytochrome P450 Family 2 Subfamily C Member 9 (CYP2C9) small molecule antagonists: luciferase reporter qHTS assay (AID 1671198). Note: nearly all actives have a fitted effect of over 50% in size. Note: potency is the fitted concentration of half-maximal effect. The procedure, abridged:
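P450-Glo proluciferin substrate with CYP2C9 enzyme; 10 min RT preincubation, then NADPH regeneration 1 h at 37C; luciferin detection reagent 20 min RT, luminescence in relative luminescence units.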
(In general: Reporter assays use an easily measured gene product as a stand-in for the process of interest.)

In experiment [14] the target is Voltage-gated inwardly rectifying potassium channel KCNH2 (Homo sapiens) (UniProt Q12809). The experiment is described as follows: Human Ether-a-go-go-Related Gene (hERG) channel small molecule antagonists: fluorescence cell-based qHTS assay (AID 1671200). The essentials:
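In this thallium-flux screen, overnight-cultured U2OS cells bearing the channel are dye-loaded in darkness for an hour, rested 10 min at room temperature, and then monitored kinetically at 480/540 nm for two minutes post-stimulus.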
(In general: Block of hERG is tested as a sign of cardiac risk.)

For experiment [15], the target named is Thyrotropin-releasing hormone receptor (Homo sapiens) (UniProt P34981). The experiment is described as follows: qHTS assay to identify small molecule antagonists of the thyrotropin-releasing hormone receptor (TRHR) signaling pathway (AID 1346877; active = well fitted inhibition curve with a large enough effect in the repeat runs, not every such curve was filed as active; note: series mostly up to about 51 µM). The procedure, abridged:
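Kinetic fluorescence (3 min, 1 s resolution) following stimulation with TRH at 1 nM final; HEK293 cells bearing human TRHR; 5 min compound preincubation at RT; concentration-response over 15 points, triplicates.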

Experiment [16] shares this target. The experiment is described as follows: qHTS assay to identify small molecule agonists of the thyrotropin-releasing hormone receptor (TRHR) signaling pathway (AID 1346891; calls by dose curve; note: series mostly up to about 58 µM). The essentials:
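Readout was intracellular calcium fluorescence in TRHR-Hek293 cells. Cells were incubated 18 h, dye-loaded 2 h at 37 °C, and treated with compound in agonist mode.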

For experiment [17], the target named is Cytochrome P450 1A2 (Homo sapiens) (UniProt P05177). In words: Cytochrome P450 Family 1 Subfamily A Member 2 (CYP1A2) small molecule antagonists: luciferase reporter qHTS assay (AID 1671199). The procedure, abridged:
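Steps: enzyme-substrate mix dispensed; test compounds and furafylline control pinned in; 10 min room temperature; NADPH regeneration solution added, 1 h; reaction stopped with luciferin detection reagent; luminescence read after 20 min.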

Experiment [18] concerns the target Cytochrome P450 3A4 (Homo sapiens) (UniProt P08684). The experiment is described as follows: Cytochrome P450 Family 3 Subfamily A Member 4 (CYP3A4) small molecule antagonists: luciferase reporter qHTS assay (AID 1671201). The procedure, abridged:
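CYP3A4 activity was followed with a P450-Glo proluciferin substrate. Test compounds in DMSO were preincubated 10 min; NADPH regeneration then ran 1 h, and light output was read 20 min after detection reagent.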

Several values for one entry are separate records, joined by “and”; a condition that tells them apart may be missing. Equal entries are not always repeated. Results filed as inconclusive are left out. More than one record can exist for a structure, and the calls need not agree. Activity calls are given as the source filed them. Unless noted, calls come from the whole dose curve; as a rule, active = well fitted curve in the direction sought with a large enough effect in the repeat runs; inconclusive = weak or mixed curves; inactive = no such curve, though single readings can be large; an effect the other way counts as inactive or inconclusive.

Chain of Thyrotropin-releasing hormone receptor (Homo sapiens) (P34981 whole entry, looked up): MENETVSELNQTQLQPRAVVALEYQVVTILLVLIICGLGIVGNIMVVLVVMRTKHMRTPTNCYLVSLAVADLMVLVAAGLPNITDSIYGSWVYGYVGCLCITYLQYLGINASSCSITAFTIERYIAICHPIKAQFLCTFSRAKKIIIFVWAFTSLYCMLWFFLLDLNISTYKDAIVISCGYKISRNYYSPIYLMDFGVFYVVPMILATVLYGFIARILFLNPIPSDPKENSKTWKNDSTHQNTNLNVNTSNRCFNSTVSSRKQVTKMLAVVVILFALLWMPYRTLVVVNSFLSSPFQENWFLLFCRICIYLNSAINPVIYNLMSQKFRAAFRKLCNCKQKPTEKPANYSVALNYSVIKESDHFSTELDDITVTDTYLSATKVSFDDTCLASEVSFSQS
Chain of Cytochrome P450 1A2 (Homo sapiens) (P05177 whole entry, looked up): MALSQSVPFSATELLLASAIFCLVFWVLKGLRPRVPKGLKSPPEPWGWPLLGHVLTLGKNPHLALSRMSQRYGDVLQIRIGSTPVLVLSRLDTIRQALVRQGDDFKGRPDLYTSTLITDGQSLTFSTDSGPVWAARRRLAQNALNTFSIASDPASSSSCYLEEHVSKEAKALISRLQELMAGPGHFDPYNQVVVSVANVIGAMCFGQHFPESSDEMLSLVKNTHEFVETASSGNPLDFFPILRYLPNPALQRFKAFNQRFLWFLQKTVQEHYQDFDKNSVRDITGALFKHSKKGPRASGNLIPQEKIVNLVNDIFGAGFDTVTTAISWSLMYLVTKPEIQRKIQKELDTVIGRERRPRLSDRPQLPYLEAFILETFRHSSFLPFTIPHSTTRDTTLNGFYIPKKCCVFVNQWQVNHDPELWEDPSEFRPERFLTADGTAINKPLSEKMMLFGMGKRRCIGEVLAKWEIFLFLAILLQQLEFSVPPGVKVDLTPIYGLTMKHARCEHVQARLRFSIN
Chain of Cytochrome P450 2C19 (Homo sapiens) (P33261 whole entry, looked up): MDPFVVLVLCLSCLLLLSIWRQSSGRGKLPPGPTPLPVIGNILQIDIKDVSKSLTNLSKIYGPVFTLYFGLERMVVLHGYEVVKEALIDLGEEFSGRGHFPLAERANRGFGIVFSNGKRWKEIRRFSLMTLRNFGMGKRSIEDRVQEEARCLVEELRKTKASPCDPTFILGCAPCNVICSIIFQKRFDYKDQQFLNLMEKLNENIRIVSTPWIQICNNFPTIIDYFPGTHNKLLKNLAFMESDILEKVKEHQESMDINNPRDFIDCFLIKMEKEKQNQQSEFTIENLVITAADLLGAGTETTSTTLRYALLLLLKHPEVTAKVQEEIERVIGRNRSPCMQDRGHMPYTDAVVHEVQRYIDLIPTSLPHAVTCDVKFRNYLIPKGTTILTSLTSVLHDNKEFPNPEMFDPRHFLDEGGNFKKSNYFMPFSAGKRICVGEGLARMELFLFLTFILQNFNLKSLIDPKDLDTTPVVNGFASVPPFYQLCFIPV
Chain of Voltage-gated inwardly rectifying potassium channel KCNH2 (Homo sapiens) (Q12809 whole entry, looked up): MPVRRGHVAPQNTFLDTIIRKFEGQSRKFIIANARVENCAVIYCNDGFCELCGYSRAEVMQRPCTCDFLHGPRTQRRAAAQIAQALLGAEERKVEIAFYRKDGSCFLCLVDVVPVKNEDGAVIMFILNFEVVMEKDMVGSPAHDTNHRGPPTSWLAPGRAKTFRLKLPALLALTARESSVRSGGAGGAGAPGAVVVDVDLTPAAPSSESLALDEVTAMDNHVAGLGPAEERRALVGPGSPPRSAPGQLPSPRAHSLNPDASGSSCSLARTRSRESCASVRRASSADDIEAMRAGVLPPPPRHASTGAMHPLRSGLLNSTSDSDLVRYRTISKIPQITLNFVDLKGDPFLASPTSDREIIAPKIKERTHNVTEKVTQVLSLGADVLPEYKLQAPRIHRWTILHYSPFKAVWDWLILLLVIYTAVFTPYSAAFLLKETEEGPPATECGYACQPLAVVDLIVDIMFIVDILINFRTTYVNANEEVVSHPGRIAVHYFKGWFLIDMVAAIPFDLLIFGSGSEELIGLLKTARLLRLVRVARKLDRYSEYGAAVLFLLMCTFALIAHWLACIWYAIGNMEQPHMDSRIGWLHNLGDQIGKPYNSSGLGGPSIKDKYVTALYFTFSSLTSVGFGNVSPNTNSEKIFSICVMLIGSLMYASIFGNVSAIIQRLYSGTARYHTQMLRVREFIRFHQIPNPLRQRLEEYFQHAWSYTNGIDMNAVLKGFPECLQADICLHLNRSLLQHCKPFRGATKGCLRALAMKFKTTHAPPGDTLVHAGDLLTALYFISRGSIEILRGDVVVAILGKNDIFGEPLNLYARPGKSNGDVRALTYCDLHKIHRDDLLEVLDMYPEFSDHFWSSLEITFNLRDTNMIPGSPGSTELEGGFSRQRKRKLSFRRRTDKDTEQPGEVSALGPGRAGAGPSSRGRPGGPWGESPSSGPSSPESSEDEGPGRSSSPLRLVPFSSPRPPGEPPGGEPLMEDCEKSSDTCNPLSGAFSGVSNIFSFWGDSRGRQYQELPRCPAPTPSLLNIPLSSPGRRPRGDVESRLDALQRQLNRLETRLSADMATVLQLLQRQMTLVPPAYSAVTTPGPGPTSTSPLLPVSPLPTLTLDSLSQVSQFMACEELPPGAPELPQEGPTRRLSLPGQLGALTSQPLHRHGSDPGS
Chain of Cytochrome P450 2D6 (Homo sapiens) (P10635 whole entry, looked up): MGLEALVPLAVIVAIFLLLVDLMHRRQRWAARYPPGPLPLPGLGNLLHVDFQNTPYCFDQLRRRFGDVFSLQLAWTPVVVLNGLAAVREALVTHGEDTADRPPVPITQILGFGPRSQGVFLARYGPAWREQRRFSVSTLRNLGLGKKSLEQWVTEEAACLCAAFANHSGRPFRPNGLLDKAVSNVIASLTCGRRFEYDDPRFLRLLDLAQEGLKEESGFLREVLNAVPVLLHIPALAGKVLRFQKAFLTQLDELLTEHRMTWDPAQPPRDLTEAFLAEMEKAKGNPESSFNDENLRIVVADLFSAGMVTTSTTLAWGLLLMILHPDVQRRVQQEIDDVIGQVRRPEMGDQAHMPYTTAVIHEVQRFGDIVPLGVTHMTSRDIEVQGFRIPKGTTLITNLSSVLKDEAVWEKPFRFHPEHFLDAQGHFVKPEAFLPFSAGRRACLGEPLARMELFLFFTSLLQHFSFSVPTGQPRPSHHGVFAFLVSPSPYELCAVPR
Chain of Cytochrome P450 2C9 (Homo sapiens) (P11712 whole entry, looked up): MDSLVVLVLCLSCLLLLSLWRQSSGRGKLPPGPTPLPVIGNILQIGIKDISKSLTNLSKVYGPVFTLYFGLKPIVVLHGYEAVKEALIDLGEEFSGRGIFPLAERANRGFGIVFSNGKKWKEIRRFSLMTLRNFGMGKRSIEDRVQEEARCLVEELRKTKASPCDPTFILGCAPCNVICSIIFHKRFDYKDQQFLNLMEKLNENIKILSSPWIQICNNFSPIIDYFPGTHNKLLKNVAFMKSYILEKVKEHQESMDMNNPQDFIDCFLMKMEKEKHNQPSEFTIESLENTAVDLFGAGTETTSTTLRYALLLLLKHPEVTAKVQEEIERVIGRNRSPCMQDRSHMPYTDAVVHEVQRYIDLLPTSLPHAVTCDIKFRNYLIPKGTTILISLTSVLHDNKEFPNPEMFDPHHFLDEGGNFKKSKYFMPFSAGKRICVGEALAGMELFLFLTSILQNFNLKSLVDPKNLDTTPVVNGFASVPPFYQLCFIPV
Chain of Nuclear receptor subfamily 1 group I member 2 (Homo sapiens) (O75469 whole entry, looked up): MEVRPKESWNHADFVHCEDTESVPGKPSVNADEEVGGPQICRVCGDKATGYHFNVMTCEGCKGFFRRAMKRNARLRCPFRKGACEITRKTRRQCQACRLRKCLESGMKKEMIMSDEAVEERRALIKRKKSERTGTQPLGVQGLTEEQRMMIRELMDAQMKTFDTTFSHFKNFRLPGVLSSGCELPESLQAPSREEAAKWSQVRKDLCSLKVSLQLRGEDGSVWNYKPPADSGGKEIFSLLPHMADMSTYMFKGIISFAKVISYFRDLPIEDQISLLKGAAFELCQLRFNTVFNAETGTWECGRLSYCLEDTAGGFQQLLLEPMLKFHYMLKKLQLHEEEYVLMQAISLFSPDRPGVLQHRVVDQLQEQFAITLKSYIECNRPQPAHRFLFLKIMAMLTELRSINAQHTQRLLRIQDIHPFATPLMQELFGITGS
Chain of Cytochrome P450 3A4 (Homo sapiens) (P08684 whole entry, looked up): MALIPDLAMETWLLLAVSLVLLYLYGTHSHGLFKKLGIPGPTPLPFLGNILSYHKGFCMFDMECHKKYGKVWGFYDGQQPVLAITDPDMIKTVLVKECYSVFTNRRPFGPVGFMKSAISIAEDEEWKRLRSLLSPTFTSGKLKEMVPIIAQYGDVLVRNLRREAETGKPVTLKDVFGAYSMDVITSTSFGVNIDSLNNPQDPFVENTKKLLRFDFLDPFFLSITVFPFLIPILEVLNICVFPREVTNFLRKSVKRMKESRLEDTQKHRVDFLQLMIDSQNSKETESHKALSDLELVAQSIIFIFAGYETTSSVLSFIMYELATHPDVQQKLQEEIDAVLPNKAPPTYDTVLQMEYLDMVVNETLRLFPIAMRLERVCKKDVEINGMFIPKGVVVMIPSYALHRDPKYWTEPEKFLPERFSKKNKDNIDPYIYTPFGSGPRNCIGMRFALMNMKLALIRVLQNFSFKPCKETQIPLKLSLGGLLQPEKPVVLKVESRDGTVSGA

For the compound `c1ccc2scnc2c1`, the Potency entry in experiment [1], in experiment [2], in [3], in [5], in [6] and in [7] was “inactive” throughout. The Potency result in experiment [9], in experiment [10], in experiment [11], in experiment [12] and in experiment [13] was “inactive” each time. Besides, the result in experiment [4], in experiment [8] and in experiment [14] was inactive.

For the compound `CCCCCOC(C)=O`, the Potency result in [1], in experiment [2], in experiment [3], in experiment [15], in [5] and in [9] was “inactive” each time. The Potency entry in [10], in experiment [11] and in [17] was “inactive” in each case. Besides, the compound was called inactive in experiment [4], in [16], in [8] and in [14]. The Potency in [12] was 32.1 µM (active) and inactive; in experiment [13], 10 µM (active).

As to `O=[N+]([O-])c1ccc(/C=C/c2ccc([N+](=O)[O-])cc2S(=O)(=O)O)c(S(=O)(=O)O)c1`, the Potency result in experiment [1], in [2], in experiment [3], in [15], in experiment [5] and in [7] was “inactive” each time. Further, the Potency entry in experiment [10], in [12] and in experiment [17] was “inactive” throughout. Further, the result in [4], in [16], in experiment [8] and in experiment [14] was inactive. The Potency in experiment [13] was 31.7 µM (active) and 39.9 µM (active).

For the compound `O=S1(=O)CC=CC1`, the Potency result in [1], in experiment [2], in [3], in [15], in experiment [9] and in experiment [11] was “inactive” throughout. Besides, the Potency result in [12], in experiment [13] and in [17] was “inactive” in each case. For the same compound, the call in experiment [16], in [8] and in [14] was inactive. Moreover, the Potency in experiment [5] is 39.8 µM (active) and inactive; in experiment [6], 59 µM (active) and inactive; in experiment [7], 29.6 µM (active) and inactive; in experiment [10], 52.6 µM (active) and inactive.

Turning to `Oc1cccc2ccccc12`, the Potency result in experiment [1], in experiment [2], in experiment [3], in experiment [15], in experiment [5] and in [9] was “inactive” in each case. Also, the outcome in experiment [4], in experiment [16], in [8] and in [14] was inactive. The Potency was 23 µM (active) and 39.9 µM (active) in [12]; 36.5 µM (active) and 35.6 µM (active) in experiment [13].

As to `O=c1[nH]nnc2ccccc12`, the Potency result in experiment [1], in experiment [2], in experiment [3], in [5], in experiment [6] and in experiment [9] was “inactive” each time. The Potency entry in [10], in experiment [11], in experiment [12], in experiment [13] and in [17] was “inactive” in each case. For the same compound, the outcome in experiment [4], in [8] and in experiment [14] was inactive.

Turning to `CC1CCC2CC1C2(C)C` (stereo not given), the Potency result in experiment [1], in [2], in experiment [3], in experiment [15], in experiment [5] and in experiment [6] was “inactive” each time. Further, the Potency result in [7], in experiment [9], in [10], in experiment [12], in experiment [13] and in [17] was “inactive” each time. The outcome in experiment [16], in experiment [8] and in experiment [14] was inactive. For the same compound, the Potency in [11] is 21.6 µM (active) and inactive.

On to `CCCCCCCCC/C=C/CC1CC(=O)OC1=O` (stereo not given), for which the Potency entry in [1], in experiment [2], in experiment [3], in experiment [5], in experiment [7] and in [9] was “inactive” throughout. Besides, the Potency result in experiment [10], in [17] and in experiment [18] was “inactive” in each case. The call in experiment [4], in [8] and in experiment [14] was inactive. The Potency entry in experiment [11] is “inactive and 39.9 µM (active)”; in experiment [13], 80 µM (active) and 39.9 µM (active).

Source of the values: PubChem BioAssay (Tox21).
